Reference: PubChem BioAssay (NCATS)
Records with an inconclusive call do not appear. Entries that show only a call come without a potency. A number with no mark means an inactive call. Calls of active or inactive are those of the source. The call rests on the fitted dose curve; in most records, active means well fitted curve in the direction sought with a large enough effect; inconclusive means small, poorly fitted or top-dose-only effect, or another doubt; inactive means no such curve, though single readings can be large; an effect the other way counts as inactive or inconclusive.

Legend:
[1] = biological target: Cellular tumor antigen p53 (Homo sapiens) (UniProt P04637); experiment: Primary qHTS for small molecule compounds that upregulate eGFP-tagged delta133p53alpha (in N-terminal) cells. (AID 2060322); conditions: NCI-H358 eGFP-delta133p53alpha fluorescence, 24 h; activation: active compounds read high; further: nearly all actives have a fitted effect of over 75% in size; further: potency means the concentration at half of the fitted maximal effect;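 on activation: cells pre-induced with doxycycline then dosed without doxycycline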
Outline: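 NCI-H358 cells pre-induced 24 h with 10 ng/ml doxycycline for eGFP-delta133p53alpha, plated dox-free and exposed 24 h at 37C to titrated compounds. Fixed, Hoechst-stained; gated GFP peak intensity by laser scanning cytometry, normalized to DMSO (0%) and 57.5 uM 5-azacytidine (100%).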

[2] = biological target: Aldehyde dehydrogenase, mitochondrial (Homo sapiens) (UniProt P05091); experiment: qHTS for Inhibitors of the Aldehyde Dehydrogenase Family (ALDH2) Primary screen (AID 2061308); conditions: ALDH2 enzyme inhibition qHTS, 1536-well; series mostly up to 56 µM; further: nearly all actives have a fitted effect of over 55% in size
[3] = biological target: Retinaldehyde dehydrogenase 3 (Homo sapiens) (UniProt P47895); experiment: qHTS for Inhibitors of the Aldehyde Dehydrogenase Family (ALDH1A3) Primary screen (AID 2061315); conditions: ALDH inhibition qHTS; series mostly up to 56 µM; further: potency means the concentration at half of the fitted maximal effect

Sequence of Cellular tumor antigen p53 (Homo sapiens) (P04637 whole entry, looked up): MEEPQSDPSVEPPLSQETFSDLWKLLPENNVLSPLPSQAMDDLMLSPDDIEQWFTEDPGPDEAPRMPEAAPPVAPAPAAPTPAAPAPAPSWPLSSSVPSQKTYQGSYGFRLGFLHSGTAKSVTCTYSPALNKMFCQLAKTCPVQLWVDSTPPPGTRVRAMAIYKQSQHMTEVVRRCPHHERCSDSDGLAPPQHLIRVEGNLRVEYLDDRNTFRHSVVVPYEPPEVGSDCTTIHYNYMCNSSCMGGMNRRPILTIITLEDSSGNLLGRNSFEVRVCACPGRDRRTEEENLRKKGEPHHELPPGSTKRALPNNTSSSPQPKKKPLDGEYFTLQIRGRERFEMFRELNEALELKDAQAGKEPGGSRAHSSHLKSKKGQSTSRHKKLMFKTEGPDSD

C[C@H]1O[C@@H](O[C@H]2CC[C@@]3(C)C(CC[C@]4(C)C3CC=C3C5CC(C)(C)CC[C@]5(C(=O)O)CC[C@]34C(=O)O)C2(C)C)[C@H](O)[C@@H](O)[C@@H]1O (stereo partly drawn)
activation [1]: -12.2%
Potency [2]: inactive
Potency [3]: inactive

OCC1OC(Oc2cc(O)cc(/C=C/c3ccc(O)cc3)c2)C(O)C(O)C1O (stereo not drawn)
activation [1]: -15.3%
Potency [2]: inactive
Potency [3]: 3.55 µM (active)

COc1cc2c(cc1OC)N1C(=O)C[C@]34C=CCN5CC[C@@H]2[C@@H](CC3)[C@]514
activation [1]: 3.05%
Potency [2]: inactive
Potency [3]: inactive

C/C(=C\CC[C@@H](C)[C@H]1CC(O)[C@@]2(C)C3CC[C@H]4C(C)(C)[C@@H](OC5OCC(O)C(O)C5OC5OC(CO)C(O)C(O)C5O)CC[C@@]45C[C@@]35CC(O)[C@]12C)C(=O)O (stereo partly drawn)
activation [1]: -16.8%
Potency [2]: inactive
Potency [3]: inactive

C=C(C)C(O)COc1ccc(CC(=O)O)cc1 (stereo not drawn)
activation [1]: 8.93%
Potency [2]: inactive
Potency [3]: inactive

CC1(C)CC[C@]2(C(=O)O)CC[C@]3(C)C(=CCC4[C@@]5(C)CC[C@H](O[C@@H]6O[C@H](CO)[C@@H](O)[C@H](O)[C@H]6O[C@@H]6O[C@H](CO)[C@@H](O)[C@H](O)[C@H]6O)[C@@](C)(CO)C5CC[C@]43C)[C@@H]2C1 (stereo partly drawn)
activation [1]: 9.82%
Potency [2]: inactive
Potency [3]: inactive

CC(=O)O[C@@H]1[C@@H](O)[C@H](C)O[C@@H](O[C@H]2[C@@H]3C=CO[C@@H](O[C@@H]4O[C@H](CO)[C@@H](O)[C@H](O)[C@H]4O)[C@@H]3[C@@]3(CO)O[C@@H]23)[C@@H]1OC(=O)/C=C/c1ccccc1
activation [1]: 4.58%
Potency [2]: inactive
Potency [3]: inactive

COc1ccccc1NC(=O)OCC1CCN(C(=O)OC(C)(C)C)CC1
activation [1]: -5.67%
Potency [2]: inactive
Potency [3]: inactive

CC(=O)OC1C(O)C(C)(O)C(/C=C/C(=O)O)C2(C)CCCC(C)(C)C12 (stereo not drawn)
activation [1]: -17.6%
Potency [2]: inactive
Potency [3]: inactive

CC(CCC1(O)OC2CC3C4CCC5CC(O[C@@H]6O[C@H](CO)[C@@H](O)[C@H](O)[C@H]6O[C@@H]6O[C@@H](C)[C@H](O)[C@@H](O)[C@H]6O)C(O)CC5(C)C4CCC3(C)C2C1C)CO[C@@H]1O[C@H](CO)[C@@H](O)[C@H](O)[C@H]1O (stereo partly drawn)
activation [1]: 9.82%
Potency [2]: inactive
Potency [3]: inactive

CC(C(O)c1ccccc1)N(C)CCOC(c1ccccc1)c1ccccc1 (stereo not drawn)
Potency [1]: 21.9 µM (active)
Potency [2]: inactive
Potency [3]: inactive

CC(C)=CCC/C(C)=C/CC/C(C)=C/CC[C@]1(C)CCc2cc(O)cc(C)c2O1
activation [1]: -3.05%
Potency [2]: inactive
Potency [3]: inactive

Nc1ncnc2c1ncn2[C@H]1O[C@@H](C(=O)N2CCN(CC(=O)Nc3cccc4c3CNC4=O)CC2)[C@H](O)[C@@H]1O
activation [1]: -24.3%
Potency [2]: inactive
Potency [3]: inactive

C=C1C(=O)O[C@@H]2CC(C)=C([C@@H](C)CCCOC(C)=O)[C@@H](O)[C@H]12
activation [1]: 28.6%
Potency [2]: inactive
Potency [3]: inactive

O=C(O)c1ccc(O)c2ncc(N3CCCN(CCc4cccc5ccccc45)CC3)cc12
activation [1]: 21.2%
Potency [2]: inactive
Potency [3]: inactive

CC(C)=CCC(O)/C(C)=C/CO[C@@H]1O[C@H](CO)[C@@H](O)[C@H](O)[C@H]1O (stereo partly drawn)
activation [1]: -15.2%
Potency [2]: inactive
Potency [3]: inactive

CCC(C)CNCC(=O)N1CCC2SC=CC2C1COc1cccc(C)c1 (stereo not drawn)
activation [1]: 17.9%
Potency [2]: inactive
Potency [3]: inactive

COc1cc2c(c(OC)c1CC=C(C)C)C[C@H](c1ccc(O)c(CC=C(C)C)c1O)CO2
activation [1]: -7.14%
Potency [2]: inactive
Potency [3]: inactive

C=C1C(=O)OC2C(OC(=O)C=C(C)C)C(C)=C3C(=O)C=C(C)C3C(O)C12 (stereo not drawn)
Potency [1]: 14.8 µM (active)
Potency [2]: inactive
Potency [3]: inactive

C[C@@H]1C(=O)O[C@H]2[C@H]1CC[C@@]1(C)C(=O)C=C[C@](C)(O)[C@H]21
activation [1]: 1.79%
Potency [2]: inactive
Potency [3]: inactive

C[C@H](O)C(O)(C(=O)OCc1ccccc1NC(=O)CCC(N)C(=O)O)[C@H](C)O (stereo partly drawn)
activation [1]: -24.4%
Potency [2]: inactive
Potency [3]: inactive

COC(=O)[C@H](Cc1cccc(C(=N)N)c1)[C@@H](C)NC(=O)c1ccc(-c2cc[n+]([O-])cc2)cc1
activation [1]: 8.93%
Potency [2]: inactive
Potency [3]: inactive

CCc1cc(CN2CC(C(=O)O)C2)sc1-c1noc(-c2ccc(Oc3ccccc3)cc2)n1
activation [1]: -2.39%
Potency [2]: inactive
Potency [3]: inactive

COC(=O)C1=CO[C@@H](O[C@@H]2O[C@H](CO)[C@@H](O)[C@H](O)[C@H]2O)[C@@H]2C(COC(C)=O)=C[C@H](O)[C@H]12
activation [1]: -14.5%
Potency [2]: inactive
Potency [3]: inactive

C/C(=C\C1CCC(C)C2CCC3(C)OC123)C(=O)O (stereo not drawn)
activation [1]: 8.04%
Potency [2]: inactive
Potency [3]: inactive

CC1OC(=O)C[C@@H]2C(C(=O)O)=CO[C@@H](O[C@H]3O[C@H](CO)[C@@H](O)[C@H](O)[C@H]3O)[C@H]12 (stereo partly drawn)
activation [1]: -23.2%
Potency [2]: inactive
Potency [3]: inactive

CC1(C(=O)O)CCCC2(C)C3=CCC4CC3(CCC12)CC4CO (stereo not drawn)
activation [1]: 3.82%
Potency [2]: inactive
Potency [3]: inactive

C=C1CC[C@@]2(OC1)O[C@H]1CC3C4CC=C5C[C@@H](O[C@@H]6O[C@@H](C)[C@H](O)[C@@H](O)[C@H]6O)C[C@@H](O[C@@H]6O[C@H](C)[C@H](O)[C@H](O)[C@H]6O[C@@H]6O[C@@H](C)[C@H](O)[C@@H](O)[C@H]6O)[C@]5(C)C4CC[C@]3(C)[C@H]1[C@@H]2C (stereo partly drawn)
activation [1]: -4.58%
Potency [2]: inactive
Potency [3]: inactive

C[N+]1(C)[C@@H]2C[C@@H](OC(=O)C(O)(c3cccs3)c3cccs3)C[C@H]1[C@@H]1O[C@@H]12
activation [1]: 8.63%
Potency [2]: inactive
Potency [3]: inactive

C#Cc1cnc2[nH]c(=O)n(C(CC)CC)c2n1
activation [1]: -4.77%
Potency [2]: inactive
Potency [3]: inactive

C=C(C)C1Cc2c(ccc3c2OCC(c2ccc(O)cc2O)C3)O1 (stereo not drawn)
activation [1]: 32.1%
Potency [2]: inactive
Potency [3]: inactive

COc1c2c(c(C)c3c1C(=O)OC3)OC1(C)CC(O)C(C(C)(C)O)C(C)(CCC(=O)O)C1C2 (stereo not drawn)
activation [1]: 8.4%
Potency [2]: inactive
Potency [3]: inactive

C/C1=C/CCC2=CC(OC2=O)C(C)(C)/C=C/C1=O (stereo not drawn)
Potency [1]: 4.26 µM (active)
Potency [2]: inactive
Potency [3]: inactive

COC(C(=O)N1Cc2[nH]nc(NC(=O)c3ccc(N4CCN(C)CC4)cc3)c2C1)c1ccccc1 (stereo not drawn)
Potency [1]: 23.9 µM (active)
Potency [2]: inactive
Potency [3]: inactive

C=C1CCC2C(C)(C(=O)O)CCCC2(C)C1CC/C(C)=C\CO (stereo not drawn)
activation [1]: 15.2%
Potency [2]: inactive
Potency [3]: inactive

O=C(/C=C/c1ccc(O)cc1)OC[C@@]1(O)C=C[C@@H]2C(C(=O)O)=CO[C@@H](O[C@@H]3O[C@H](CO)[C@@H](O)[C@H](O)[C@H]3O)[C@@H]21
activation [1]: -4.46%
Potency [2]: inactive
Potency [3]: inactive

O=C(Nc1ccc(C(O)(C(F)(F)F)C(F)(F)F)cc1)c1ccc(C(F)(F)F)cc1
activation [1]: 0%
Potency [2]: inactive
Potency [3]: inactive

CN(C)C(=O)CNC(=O)Cc1ccccc1
activation [1]: 5.02%
Potency [2]: inactive
Potency [3]: inactive

CC(C)CC(=O)O[C@@H]1OC=C(CO[C@@H]2O[C@H](CO)[C@@H](O)[C@H](O)[C@H]2O)[C@H]2[C@@H]3O[C@H]3[C@@](O)(CO)[C@@H]12
activation [1]: -3.05%
Potency [2]: inactive
Potency [3]: inactive

Cn1nnc(-c2ccc(-c3ccc(N4C[C@H](CO)OC4=O)cc3F)cn2)n1
activation [1]: -5.36%
Potency [2]: inactive
Potency [3]: inactive

C/C=C/C=C/C=C/C(=O)O[C@@H]1[C@@H](OC)C2=C(C(=O)N(C(C)C(=O)O)C2)[C@@]2(C)CCCC(C)(C)[C@H]12 (stereo partly drawn)
activation [1]: -2.68%
Potency [2]: inactive
Potency [3]: inactive

CC1CCC2(CO)C(C(=O)O)=CCCC2C1(C)CCc1ccoc1 (stereo not drawn)
activation [1]: 14.3%
Potency [2]: inactive
Potency [3]: inactive

CC1(C)CC2C3=CCC4C5(C)CCC(OC6OC(C(=O)O)C(O)C(O)C6OC6OC(CO)C(O)C(O)C6OC6OC(CO)C(O)C(O)C6O)C(C)(CO)C5CCC4(C)C3(C)CCC2(C)C(OC2OCC(O)C(OC3OC(CO)C(O)C(O)C3O)C2O)C1O (stereo not drawn)
activation [1]: -18.3%
activity change, negative = inhibition [2]: 5.84% [at 11.2 µM]
activity change, negative = inhibition [3]: -21.1% [at 11.2 µM]

C=C(COC(=O)C(C)C)C1Oc2cc(C(C)=O)ccc2C1OC(=O)C(C)C (stereo not drawn)
activation [1]: 2.29%
Potency [2]: inactive
Potency [3]: inactive

Cc1cc(Cn2cnc3c2CC(C(=O)O)N(C(=O)C(c2ccccc2)c2ccccc2)C3)ccc1N(C)C (stereo not drawn)
activation [1]: -7.64%
Potency [2]: inactive
Potency [3]: inactive

C[C@@H]1N[C@H]2N(C1=O)c1ccccc1[C@@]2(O)C[C@@H]1C(=O)N[C@@H](C)c2nc3ccccc3c(=O)n21
activation [1]: -22.9%
Potency [2]: inactive
Potency [3]: inactive

CC(=O)/C=C/C1C(C)CC(O[C@@H]2O[C@H](CO)[C@@H](O)[C@H](O)[C@H]2O)CC1(C)C (stereo partly drawn)
activation [1]: -0.893%
Potency [2]: inactive
Potency [3]: inactive

C=C1C(=O)OC2/C=C(\C)CC/C=C(\C=O)C(OC)C(OC(=O)C(C)CC)C12 (stereo not drawn)
Potency [1]: 16.6 µM (active)
Potency [2]: inactive
Potency [3]: inactive

Cc1occc(=O)c1O[C@@H]1O[C@H](CO)[C@@H](O)[C@H](O)[C@H]1O
activation [1]: 11.6%
Potency [2]: inactive
Potency [3]: inactive

CC(=O)O[C@@H]1C(O)C[C@@]2(C)C(CC[C@@H](C)C23Cc2c(O)cc4c(c2O3)CNC4=O)C1(C)C (stereo partly drawn)
activation [1]: -14.5%
Potency [2]: inactive
Potency [3]: inactive

C[C@@H]1O[C@@H](O[C@H]2[C@H](OC(=O)[C@]34CCC(C)(C)C[C@H]3C3=CCC5[C@@]6(C)C[C@H](O)[C@H](O[C@@H]7O[C@H](CO[C@@H]8OC[C@H](O)[C@H](O)[C@H]8O)[C@@H](O)[C@H](O)[C@H]7O)C(C)(C)C6CC[C@@]5(C)[C@]3(C)C[C@H]4O)OC[C@@H](O)[C@@H]2O)[C@H](O)[C@H](O[C@@H]2OC[C@](O)(CO)[C@H]2O)[C@H]1O[C@@H]1OC[C@H](O)[C@H](O[C@@H]2OC[C@@H](O)[C@H](O)[C@H]2O)[C@H]1O (stereo partly drawn)
activation [1]: 8.93%
activity change, negative = inhibition [2]: -4.16% [at 11.2 µM]
activity change, negative = inhibition [3]: 0.994% [at 11.2 µM]
